Broadly, the AC50 is the concentration giving half of the maximal activity seen.

This note sets out measurements from PubChem BioAssay (EPA / NIEHS).

The test system of test [1] is turtle Estrogen Receptor (ERa), gene 101933533. Briefly: ATG_trERa_XSP2: Attagene TRANS-FACTORIAL Multi-Species (XSP2) HepG2 Assay for turtle Estrogen Receptor (ERa) (AID 2283812).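 Further: human HepG2 liver cells transiently expressing turtle ERa-Gal4 chimeric receptor; actives raise reporter signal above DMSO so AC50 reflects agonist activity.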 The method, then:
(§1) ATG_XSP2_multi-species_TRANS is a cell-based, multiplexed assay created by modifying the existing Attagene TRANS-FACTORIAL system to include a panel of nuclear receptors from some or all the following species: human (Homo sapiens), mouse (Mus musculus), frog (Xenopus laevis), zebrafish (Danio rerio), chicken (Gallus gallus), and turtle (Chrysemys picta). The ECOTOX-FACTORIAL format uses HepG2, a human liver cell line, with measurements taken at 24 hours after chemical dosing in a 24-well plate. Xsp2 included 3 nM 6-alpha-fluorotestosterone and 1.5 nM norgestrel to stimulate the androgen receptor.ATG_trERa_XSP2 is one of 29 assay components measured or calculated from the ATG_XSP2_multi-species_TRANS assay. It is designed to make measurements of mRNA induction, a form of inducible reporter, as detected with fluorescence intensity signals by Reverse transcription polymerase chain reaction (RT-PCR) and Capillary electrophoresis technology.The assay endpoint ATG_trERa_XSP2 was analyzed in the positive analysis fitting direction relative to DMSO as the negative control and baseline of activity. Using a type of inducible reporter, measures of mRNA for gain-of-signal activity can be used to understand the reporter gene at the transcription factor-level as they relate to the gene ER. Furthermore, this assay endpoint can be referred to as a primary readout, because this assay has produced multiple assay endpoints where this one serves a reporter gene function. To generalize the intended target to other relatable targets, this assay endpoint is annotated to the nuclear receptor intended target family, where the subfamily is steroidal.
(§2) Human liver HepG2 cells are transiently transfected with multiple reporter transcription units (MRTUs) in 6-well plates using FuGene 6 reagent (Roche; 3 ml FuGene/1 mg DNA). The MRTU constructs are regulated by a cis-regulating element (promoter). […] A major difference between the CIS and TRANS system is that in CIS activities of endogenous TFs are measured, whereas the TRANS assay evaluates changes in activities of exogenous, chimeric NR-Gal4 proteins. […] At the end of 24 hour incubation, total RNA was isolated using TriZol reagent (Invitrogen). The isolated RNA is then reverse-transcribed using oligo(dT) primer and Mo-MLV reverse transcriptase (Invitrogen) with DNAse I (Ambion) treatment for 30 min. The one-tenth of the produced cDNA was amplified by PCR using Taq DNA polymerase (Invitrogen) and two reporter sequence-specific primers. The PCR products were fluorescently labeled by primer extension with 6-arboxyfluorescein (6-FAM) 5'-labeled reporter sequence-specific primer (2 min at 95 C, 20 s at 68 C and 10 min at 72 C) and these products were digested with 5U of HpaI (New England Biolabs) for 2h at 37 C. The fragments were purified using Qiaquick PCR columns (Qiagen), analyzed on an ABI 3130xL genetic analyzer (Applied Biosystems) with peak positions identified by using a set of X-rhodamine (ROX)-labeled MapMarker1000 molecular weight standards (BioVentures). The raw capillary electrophoresis data was processed using Attagraph software (Attagene).

Test [2] has as its target GAL4 Transcription Factor (Internal Marker), GAL4 (gene 855828) (UniProt P04386). The experiment in a line: ATG_GAL4_XSP2: Attagene TRANS-FACTORIAL Multi-Species (XSP2) HepG2 Assay for GAL4 Transcription Factor (Internal Marker) (AID 2283814).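 Further: GAL4 reporter mRNA background control in MRTU transfected cells not a receptor target.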 In a few lines:
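HepG2 cells transiently transfected with GAL4-UAS reporter units, stimulated with 3 nM 6-alpha-fluorotestosterone plus 1.5 nM norgestrel, dosed 24 h. Reporter mRNA by RT-PCR/capillary electrophoresis; gain-of-signal fit versus DMSO, background control.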

Test [3] relates to turtle Androgen Receptor (AR), gene 101947425. The experiment in a line: ATG_trAR_XSP2: Attagene TRANS-FACTORIAL Multi-Species (XSP2) HepG2 Assay for turtle Androgen Receptor (AR) (AID 2283815).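 On AC50: reporter mRNA from a Gal4 chimera of turtle AR measured by RT-PCR; potency for gain of reporter signal meaning activation above DMSO baseline.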 In a few lines:
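HepG2 cells transiently transfected with GAL4-UAS reporter units for chimeric NR-Gal4 receptors; 24 h dosing in presence of 3 nM 6-alpha-fluorotestosterone and 1.5 nM norgestrel. Reporter mRNA by RT-PCR and capillary electrophoresis, gain of signal versus DMSO.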

Test [4] has as its target zebrafish Estrogen Receptor (ER1), esr1 (gene 259252) (UniProt P57717). The experiment in a line: ATG_zfER1_XSP2: Attagene TRANS-FACTORIAL Multi-Species (XSP2) HepG2 Assay for zebrafish Estrogen Receptor (ER1) (AID 2283816). The procedure: as §1, with “receptor.ATG_zfER1_XSP2” for “receptor.ATG_trERa_XSP2”, “ATG_zfER1_XSP2” for “ATG_trERa_XSP2”
as §2

For test [5], the system named is zebrafish Estrogen Receptor (ER2a), gene 317734. The experiment in a line: ATG_zfER2a_XSP2: Attagene TRANS-FACTORIAL Multi-Species (XSP2) HepG2 Assay for zebrafish Estrogen Receptor (ER2a) (AID 2283818).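 Further: hits raise reporter mRNA so AC50 reflects activation of zebrafish ER2a.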 The method, boiled down: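 HepG2 cells transiently transfected with GAL4-UAS reporter units and chimeric zebrafish ER2a-Gal4, exposed 24 h; medium contains 3 nM 6-alpha-fluorotestosterone and 1.5 nM norgestrel. Reporter mRNA quantified by RT-PCR, HpaI digestion, capillary electrophoresis; gain versus DMSO.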

Test [6] relates to chicken Androgen Receptor (AR), gene 422165. Briefly: ATG_chAR_XSP2: Attagene TRANS-FACTORIAL Multi-Species (XSP2) HepG2 Assay for chicken Androgen Receptor (AR) (AID 2283819).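 Further: hits raise reporter mRNA above DMSO so potency is for activation.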 The method, then:
as §1, with “receptor.ATG_chAR_XSP2” for “receptor.ATG_trERa_XSP2”, “ATG_chAR_XSP2” for “ATG_trERa_XSP2”, “Using a type of inducible reporter, measures of mRNA for gain-of-signal activity can be used to understand the reporter gene at the transcription factor-level as they relate to the gene ER.” left out, “To generalize the intended target to other relatable targets, this assay endpoint is annotated to the nuclear receptor intended target family, where the subfamily is steroidal.” left out
Human liver HepG2 cells are transiently transfected with multiple reporter transcription units (MRTUs) in 6-well plates using FuGene 6 reagent (Roche; 3 ml FuGene/1 mg DNA). […] A major difference between the CIS and TRANS system is that in CIS activities of endogenous TFs are measured, whereas the TRANS assay evaluates changes in activities of exogenous, chimeric NR-Gal4 proteins. […] The fragments were purified using Qiaquick PCR columns (Qiagen), analyzed on an ABI 3130xL genetic analyzer (Applied Biosystems) with peak positions identified by using a set of X-rhodamine (ROX)-labeled MapMarker1000 molecular weight standards (BioVentures). […]

Test [7] relates to frog Estrogen Receptor (ER), gene 398734. The experiment in a line: ATG_frER1_XSP2: Attagene TRANS-FACTORIAL Multi-Species (XSP2) HepG2 Assay for frog Estrogen Receptor (ER) (AID 2283821).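 Further: hits raise reporter mRNA above DMSO baseline so potency means agonist or activator.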 In a few lines:
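HepG2 cells transiently transfected with GAL4-UAS reporter units expressing a chimeric frog ER-Gal4 protein; 24 h exposure. Reporter mRNA quantified by RT-PCR, fluorescent labelling and capillary electrophoresis; gain of signal fitted against DMSO baseline.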

The target in test [8] is Estrogen receptor beta (Homo sapiens) (UniProt Q92731). The experiment in a line: ATG_hERb_XSP2: Attagene TRANS-FACTORIAL Multi-Species (XSP2) HepG2 Assay for human Estrogen Receptor (ERb) (AID 2283813).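 Further: actives raise reporter mRNA above DMSO so AC50 reflects agonist induction.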 In a few lines:
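HepG2 cells transiently transfected with GAL4-UAS reporter units and chimeric human ERb-Gal4, 24 h exposure. Reporter mRNA quantified by RT-PCR with FAM labelling, HpaI digestion and capillary electrophoresis; gain of signal versus DMSO.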

Test [9] deals with chicken Estrogen Receptor (ERa), ESR1 (gene 396099) (UniProt P06212). Briefly: ATG_chERa_XSP2: Attagene TRANS-FACTORIAL Multi-Species (XSP2) HepG2 Assay for chicken Estrogen Receptor (ERa) (AID 2283817).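 Further: actives raise reporter signal above DMSO so AC50 reflects ER activation.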 In a few lines:
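Transiently transfected HepG2 cells expressing chimeric chicken ERa-GAL4 reporter units, dosed 24 h with 3 nM 6-alpha-fluorotestosterone and 1.5 nM norgestrel present. Reporter mRNA measured by RT-PCR and capillary electrophoresis; gain-of-signal fitted relative to DMSO.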

Test [10] can be described thus: ATG_M_19_XSP2: Attagene TRANS-FACTORIAL Multi-Species (XSP2) HepG2 Assay for M32 Transcription Factor (Internal Marker) (AID 2283822). The method, boiled down: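 Internal background marker in a multi-species nuclear receptor TRANS panel: transfected HepG2 cells exposed 24 h, with 3 nM 6-alpha-fluorotestosterone and 1.5 nM norgestrel present. Readout is RT-PCR of reporter transcripts resolved by capillary electrophoresis, gain-of-signal versus DMSO.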

Values joined by “and” are separate entries in the source; they are usually repeats but may differ in a detail not shown here. Identical values can stand only once. Records with an inconclusive call do not appear. Where a structure was tested more than once in an assay, its records may differ in their call. Active and inactive are the calls of the source. How the source made its calls: active means hit-call score of the fitted dose curve at least 0.9, where 1 is the maximum; inconclusive means response in the unintended direction; inactive means score below 0.9.

Sequence of zebrafish Estrogen Receptor (ER1), esr1 (gene 259252) (P57717 whole entry, looked up): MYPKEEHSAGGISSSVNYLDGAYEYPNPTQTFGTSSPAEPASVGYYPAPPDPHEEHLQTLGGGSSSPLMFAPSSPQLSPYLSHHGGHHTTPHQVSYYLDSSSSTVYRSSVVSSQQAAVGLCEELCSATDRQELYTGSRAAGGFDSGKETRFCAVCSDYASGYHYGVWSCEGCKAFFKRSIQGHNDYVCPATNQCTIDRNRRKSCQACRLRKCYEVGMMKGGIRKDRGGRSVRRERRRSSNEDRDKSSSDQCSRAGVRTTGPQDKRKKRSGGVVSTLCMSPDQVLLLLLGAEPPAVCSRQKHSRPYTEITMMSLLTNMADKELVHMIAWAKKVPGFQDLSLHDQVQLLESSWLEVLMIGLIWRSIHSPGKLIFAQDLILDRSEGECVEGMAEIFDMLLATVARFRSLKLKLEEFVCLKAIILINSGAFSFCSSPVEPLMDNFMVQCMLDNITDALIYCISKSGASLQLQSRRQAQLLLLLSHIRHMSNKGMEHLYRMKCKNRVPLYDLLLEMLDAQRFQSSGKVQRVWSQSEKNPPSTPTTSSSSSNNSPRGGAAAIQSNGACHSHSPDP
Sequence of chicken Estrogen Receptor (ERa), ESR1 (gene 396099) (P06212 whole entry, looked up, the tested form may be a part): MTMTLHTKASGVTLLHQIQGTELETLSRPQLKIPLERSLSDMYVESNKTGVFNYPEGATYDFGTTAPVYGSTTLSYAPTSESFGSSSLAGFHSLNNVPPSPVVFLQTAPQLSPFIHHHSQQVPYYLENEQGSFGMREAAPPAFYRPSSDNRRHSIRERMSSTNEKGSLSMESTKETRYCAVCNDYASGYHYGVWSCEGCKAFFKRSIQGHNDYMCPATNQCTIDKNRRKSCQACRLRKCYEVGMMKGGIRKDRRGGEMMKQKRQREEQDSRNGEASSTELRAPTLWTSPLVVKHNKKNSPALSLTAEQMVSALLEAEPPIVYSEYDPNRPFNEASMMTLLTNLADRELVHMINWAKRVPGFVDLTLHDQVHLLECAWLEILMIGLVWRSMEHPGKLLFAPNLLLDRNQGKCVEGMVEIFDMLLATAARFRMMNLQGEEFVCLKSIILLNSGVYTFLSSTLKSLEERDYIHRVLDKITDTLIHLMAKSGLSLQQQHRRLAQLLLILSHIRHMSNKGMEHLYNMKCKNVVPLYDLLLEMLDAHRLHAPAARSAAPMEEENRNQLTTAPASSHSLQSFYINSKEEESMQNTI
Sequence of GAL4 Transcription Factor (Internal Marker), GAL4 (gene 855828) (P04386 whole entry, looked up, the tested form may be a part): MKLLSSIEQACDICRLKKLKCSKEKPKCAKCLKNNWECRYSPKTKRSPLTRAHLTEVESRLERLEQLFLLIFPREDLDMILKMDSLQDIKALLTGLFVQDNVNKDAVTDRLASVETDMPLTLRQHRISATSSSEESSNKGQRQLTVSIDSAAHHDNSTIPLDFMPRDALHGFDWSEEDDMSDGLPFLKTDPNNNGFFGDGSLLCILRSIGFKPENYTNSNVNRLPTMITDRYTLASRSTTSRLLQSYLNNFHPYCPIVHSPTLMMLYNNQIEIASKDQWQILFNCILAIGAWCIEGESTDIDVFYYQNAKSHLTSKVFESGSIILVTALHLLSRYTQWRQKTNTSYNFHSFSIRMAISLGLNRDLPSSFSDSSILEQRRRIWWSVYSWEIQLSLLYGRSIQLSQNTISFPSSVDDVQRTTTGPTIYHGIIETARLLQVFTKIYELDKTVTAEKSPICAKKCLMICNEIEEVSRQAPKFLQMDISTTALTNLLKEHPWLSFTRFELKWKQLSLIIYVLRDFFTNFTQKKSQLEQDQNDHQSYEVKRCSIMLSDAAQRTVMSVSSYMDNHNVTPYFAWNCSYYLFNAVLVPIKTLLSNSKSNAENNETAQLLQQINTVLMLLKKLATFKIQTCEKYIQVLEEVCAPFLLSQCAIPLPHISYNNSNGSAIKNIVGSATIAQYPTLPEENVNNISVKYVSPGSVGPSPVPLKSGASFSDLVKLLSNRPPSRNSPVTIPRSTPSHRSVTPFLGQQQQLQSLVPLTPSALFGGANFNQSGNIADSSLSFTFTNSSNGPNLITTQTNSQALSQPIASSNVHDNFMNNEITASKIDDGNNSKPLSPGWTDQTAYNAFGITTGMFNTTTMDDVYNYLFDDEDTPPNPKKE
Sequence of Estrogen receptor beta (Homo sapiens) (Q92731 whole entry, looked up, the tested form may be a part): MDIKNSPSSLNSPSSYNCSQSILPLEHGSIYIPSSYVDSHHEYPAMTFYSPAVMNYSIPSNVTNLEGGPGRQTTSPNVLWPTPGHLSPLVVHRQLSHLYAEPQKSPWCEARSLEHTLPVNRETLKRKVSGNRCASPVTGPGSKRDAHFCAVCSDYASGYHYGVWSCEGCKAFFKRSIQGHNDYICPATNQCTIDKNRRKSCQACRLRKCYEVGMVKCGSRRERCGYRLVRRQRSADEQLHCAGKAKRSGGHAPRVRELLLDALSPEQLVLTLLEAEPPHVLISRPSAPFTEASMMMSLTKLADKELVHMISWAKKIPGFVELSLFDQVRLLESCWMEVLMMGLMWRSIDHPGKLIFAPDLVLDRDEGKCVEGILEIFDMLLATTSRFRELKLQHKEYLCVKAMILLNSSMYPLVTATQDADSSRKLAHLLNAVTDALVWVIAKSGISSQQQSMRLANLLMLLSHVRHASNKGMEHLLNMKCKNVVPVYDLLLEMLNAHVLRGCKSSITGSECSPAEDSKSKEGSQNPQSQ

Turning to `O=C(O)Cc1cc(I)c(Oc2cc(I)c(O)c(I)c2)c(I)c1`, the molecule was classed as inactive in [1], in [2], in test [3], in test [4], in test [5] and in test [6]. Further, in test [7], the result was inactive.
Consider `CC[C@H](c1ccc(O)cc1)[C@@H](CC)c1ccc(O)cc1`, for which the AC50 was 0.0546 nM (active) in test [1]; 0.147 nM (active) in [8]; 0.000411 µM (active) in test [4]; 0.0247 nM (active) in test [9]; 0.124 nM (active) in test [5]; 0.183 nM (active) in [7].
As to `c1ccc2c(c1)ccc1ccccc12`, the result in test [1], in [2], in test [9], in [5] and in test [7] was inactive.
Take `Oc1cc2ccccc2c2ccccc12`: the outcome in test [1], in test [8], in [2], in test [4], in test [5] and in test [10] was inactive.
In the case of `CCC(=C(c1ccc(O)cc1)c1ccc(OCCN(C)C)cc1)c1ccccc1`, the molecule was called inactive in test [8], in test [2] and in test [4].
As for `CCC(C)(C)C1CCC(O)CC1` (configuration not stated), the outcome in test [1], in test [2], in test [4], in [9], in test [5] and in test [7] was inactive. Moreover, the result in [10] was inactive.
With `Cc1oc(-c2ccccc2)nc1CCOc1ccc(C[C@H](Nc2ccccc2C(=O)c2ccccc2)C(=O)O)cc1`, the molecule was called inactive in test [1], in [8] and in test [7].
Consider `CCCOC(=O)c1ccc(O)cc1`, for which the AC50 in [1] was 72.9 µM (active) and 726 nM (active); in test [8], 31.9 µM (active) and 2.52 µM (active); in test [4], 11.1 µM (active); in test [9], 27.8 µM (active) and 9.35 µM (active); in test [5] it was 51 µM (active) and 3.49 µM (active); in test [6] it was 32000 nM (active). In test [7], the AC50 is 27.7 µM (active) and 407 nM (active). Also, the molecule was classed as inactive in test [2], in test [3] and in test [4].
Take `O=c1c(-c2ccc(O)cc2)coc2cc(O)ccc12`: the AC50 in test [1] is 994 nM (active) and 448 nM (active); in [3], 2320 nM (active); in test [4] it was 6.22 µM (active) and 2.67 µM (active); in test [9] it was 1.49 µM (active) and 369 nM (active); in test [5], 385 nM (active) and 164 nM (active); in [7], 983 nM (active) and 478 nM (active). Besides, the outcome in test [3] and in test [6] was inactive.
Turning to `C#C[C@]1(O)CC[C@H]2[C@@H]3CCC4=CC(=O)CC[C@@H]4[C@H]3CC[C@@]21C`, the AC50 in [1] is 122 nM (active); in [8] it was 2430 nM (active); in [3], 180000 nM (active); in [4], 1.65 µM (active); in test [9] it was 76.6 nM (active); in test [5], 83.4 nM (active). The result in test [10] was inactive.
